Data taken from paper PMC7819943, “Rice protein-binding microarrays: a tool to detect cis-acting elements near promoter regions in rice”.
In all, about 68,000 sequences were measured (“fluorescence intensity (a.u.)”: median about 9,100, highest 2% from about 16,000 on). The sample holds the highest values, similar sequences and a random draw of the others, so the mix is not that of the screen.

What follows are sequences tested against OsWRKY34 (Oryza sativa, UniProt Q0JBA9 1-250) (assay: protein-binding microarray (RPBM); PBS, 2% BSA, 51.3 ng/ul salmon testes DNA, 50 uM zinc acetate, 200 nM TF, 25 C, 1 h; high values mean tight binding). Details: protein: recombinant; tags: N-terminal polyhistidine and DsRed monomer fusion (pET32a); label: CyDye5-dUTP incorporated in the synthesized complementary strand; 3' TTTTT single-stranded linker to array surface; dsDNA, one strand shown.
Sequence of OsWRKY34 (Q0JBA9 entry or part of it): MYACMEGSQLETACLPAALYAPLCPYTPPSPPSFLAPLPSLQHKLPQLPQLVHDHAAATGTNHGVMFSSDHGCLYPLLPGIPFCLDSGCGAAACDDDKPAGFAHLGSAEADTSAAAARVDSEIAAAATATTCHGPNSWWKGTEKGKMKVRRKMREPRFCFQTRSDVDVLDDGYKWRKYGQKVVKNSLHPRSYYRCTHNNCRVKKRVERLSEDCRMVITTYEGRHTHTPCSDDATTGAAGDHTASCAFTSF
Outline: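 Ni–NTA purification followed expression in E. coli BL21-CodonPlus of transcription factors fused N-terminally to a polyhistidine tag and DsRed. At 200 nM in PBS with 2% BSA, salmon testes DNA and 50 µM zinc acetate, the protein was incubated for 1 h at 25 °C with a custom Agilent array that had been primer-extended with Cy5-dUTP and blocked with 2% BSA. After washing, the array was read on an Axon 4000B scanner. The binding signal is per-feature fluorescence intensity in arbitrary units.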

Sequence	binding signal
ACGTTATTTATTGTTTTAGGTTCAATCTACGAGTTTCTTTCGGAGTCACCTAGTGCAG	10700 fluorescence intensity (a.u.)
CTGTTCCGCCACCTACCACCGAGCCGTTGTCTCCCATGACCGGAGTCACCTAGTGCAG	10100 fluorescence intensity (a.u.)
TTTTATATCCCTCACCGTACGATCCAACGTTCCGATTTCTCGGAGTCACCTAGTGCAG	8890 fluorescence intensity (a.u.)
TTTCTTTCTTTCTTTCTTGGGATCTTTTCCTTCTTTTTTTCGGAGTCACCTAGTGCAG	12600 fluorescence intensity (a.u.)
TCCCCTCTCTGTTGTCATCGTCTTCCTTTCCTTTCCTTTCCGGAGTCACCTAGTGCAG	8230 fluorescence intensity (a.u.)
GCAACGCCGCCGTTTTCTTCGCCTCTCACAGAGACGACTCCGGAGTCACCTAGTGCAG	9200 fluorescence intensity (a.u.)
CCCACATCAAAACCTTGAATTTTCACAGTTTCTTGCATTTCGGAGTCACCTAGTGCAG	9890 fluorescence intensity (a.u.)
GATGTGCCCTTTATTCACAACATTTAACAATTGTTACTTGCGGAGTCACCTAGTGCAG	8520 fluorescence intensity (a.u.)
ACCATTTGTTTGAGCTCCGGAACCTTTTCGCCGTCCTATGCGGAGTCACCTAGTGCAG	8460 fluorescence intensity (a.u.)
CTCTCCATCCGCTCGCGGCTCGCGCTCGCCCATCCAATCCCGGAGTCACCTAGTGCAG	10600 fluorescence intensity (a.u.)
TTTGGTCAAACTTAAAAAAGTTTGACTACAACTAAATTCACGGAGTCACCTAGTGCAG	8740 fluorescence intensity (a.u.)
CAAAACAGAAGAGCCAGGTTAGTTTAGTTGGTCATATTCACGGAGTCACCTAGTGCAG	8310 fluorescence intensity (a.u.)
GTATACCTGCGCGTATACGGATGTTTTCGGCGTACATTAACGGAGTCACCTAGTGCAG	8390 fluorescence intensity (a.u.)
TATTTGATGCCGTTGACTTTTTTAAATATGTTTGACCGTTCGGAGTCACCTAGTGCAG	20900 fluorescence intensity (a.u.)
AAGTGGGTGAGTCCAATAGGTGTGCACGTGAGGGGAGGGGCGGAGTCACCTAGTGCAG	10500 fluorescence intensity (a.u.)
CTTAGGTCAACACCGAAAACTAATCACCATGTTGACTTTGCGGAGTCACCTAGTGCAG	9710 fluorescence intensity (a.u.)
TAGATCAATACTGCCTAACGAACTTTTTTTTTTTTTTACGCGGAGTCACCTAGTGCAG	16400 fluorescence intensity (a.u.)
TGAGGTTTTGGGTTCTTGGGCACTTCTTGTTCTAGCCAAGCGGAGTCACCTAGTGCAG	9900 fluorescence intensity (a.u.)
AAAAAGAGTTCTCTTCTTCACTTCTACTCTTCACAACTTTCGGAGTCACCTAGTGCAG	9410 fluorescence intensity (a.u.)
GGTGGGTAGTTTTCTGCGTTTTCTTTTGTATTTTTGGTTGCGGAGTCACCTAGTGCAG	11500 fluorescence intensity (a.u.)
CGCTCCTCGCGGCCGCCGCCGCCGCCTCCCTCCTCGCCTTCGGAGTCACCTAGTGCAG	8660 fluorescence intensity (a.u.)
TTCTGAATGTGATTGAATTAATTGGACTTGCGTTGACCTTCGGAGTCACCTAGTGCAG	11700 fluorescence intensity (a.u.)
GTAGCTCGTCGTCACTGCCCATAGTACTCTGGCTTAGCTACGGAGTCACCTAGTGCAG	8030 fluorescence intensity (a.u.)
TGGTTCGCTCGGTGGGTGGTGGTGGTTCTGTGAGCCCGCGCGGAGTCACCTAGTGCAG	18400 fluorescence intensity (a.u.)
CTCGTCTGTTTTGTTTTCCCCTCCGACTCCGACTCCGATCCGGAGTCACCTAGTGCAG	8180 fluorescence intensity (a.u.)
CCCGTCGATCCACCGCGGGGACAAGCTCTAGATCTCTCTCCGGAGTCACCTAGTGCAG	8440 fluorescence intensity (a.u.)
GGCACGGTTTGAACGCATTACCCATTCCCCGTTTGACTTCCGGAGTCACCTAGTGCAG	12800 fluorescence intensity (a.u.)

Sequence	binding signal
TTTTAATCTCATTTTTTTTAACGGTTTTGCTATAATTTTTCGGAGTCACCTAGTGCAG	8850 fluorescence intensity (a.u.)
AGATGGATGCTCTGCCCGCCGCCCTACCACCCTCTGCCATCGGAGTCACCTAGTGCAG	8030 fluorescence intensity (a.u.)
CCTTGGGCTGTTTTACCATGGTTTTTGCACACGTGGATGACGGAGTCACCTAGTGCAG	10100 fluorescence intensity (a.u.)
TCTCTTATACTGATTTTTGGGTCCAATCCCTTACCGTTGACGGAGTCACCTAGTGCAG	8150 fluorescence intensity (a.u.)
ATGGCATTGAGCATTACAGTTGAATTTGTGTAGTTTTTAGCGGAGTCACCTAGTGCAG	8390 fluorescence intensity (a.u.)
GGGCATTGAGTGGTGGGGACGTGTGGGAGGCAGGCGGAGACGGAGTCACCTAGTGCAG	9540 fluorescence intensity (a.u.)
TAGGGGTGGGCATTCGGTCTAACTGAAAATTTCGGTCTCGCGGAGTCACCTAGTGCAG	13500 fluorescence intensity (a.u.)
CACCGCCATCTTCCTCTTCTTCTTCGTCGTCGTGGTTGGCCGGAGTCACCTAGTGCAG	11100 fluorescence intensity (a.u.)
TTTTAATGTATGACGCCGTTGACTTTTTATACGTTTGACCCGGAGTCACCTAGTGCAG	32200 fluorescence intensity (a.u.)
TTTTCGTGTTCGGGTTTGGGTTTGAGTGCCGCATCTGCAACGGAGTCACCTAGTGCAG	21500 fluorescence intensity (a.u.)
CGTCTCTAAATACTTGACGCCGTTGACTTTTTTAAATATGCGGAGTCACCTAGTGCAG	26900 fluorescence intensity (a.u.)
ATTTTTTTTAAAAGTAGTTCTTCTGTTTCATATTATAATACGGAGTCACCTAGTGCAG	9230 fluorescence intensity (a.u.)
TCCTATGTTTTTCCTGCGGTCCAATCAAACGGTCATTCTTCGGAGTCACCTAGTGCAG	12300 fluorescence intensity (a.u.)
CAGAGCAGGGGAGGGGAGGGGAGGGGATCCTGGTGAGCCTCGGAGTCACCTAGTGCAG	17600 fluorescence intensity (a.u.)
ATATACTCCCTCCTTCCCTAAATGTTTGACGCCGTTGACTCGGAGTCACCTAGTGCAG	11400 fluorescence intensity (a.u.)
CAACATCTTCTTTAGTTGCTCACACTTTTTCTTAGAATCACGGAGTCACCTAGTGCAG	8340 fluorescence intensity (a.u.)
GCAACTGATAGACTAACTTGTCCGGTCCTGTTTTGGAATCCGGAGTCACCTAGTGCAG	10200 fluorescence intensity (a.u.)
GCCAATTTTTTCTCCTCACATCTATTTTACCCTATTATTCCGGAGTCACCTAGTGCAG	8390 fluorescence intensity (a.u.)
GGGGTTCGTTTTGTTTCTTGACACACGCTTGAGTCTTATTCGGAGTCACCTAGTGCAG	16900 fluorescence intensity (a.u.)
TTTTGTGGTATTTTAAACATGGTTTATATTTCTTATATTTCGGAGTCACCTAGTGCAG	9830 fluorescence intensity (a.u.)
ACATACCTCGTGCGGCCAGTCGCCTGTTACAAACTCCATTCGGAGTCACCTAGTGCAG	8270 fluorescence intensity (a.u.)
GCTGGGAGGGAGGAGCGGGAGGCGGCGCGGCGCGTGGAGGCGGAGTCACCTAGTGCAG	8580 fluorescence intensity (a.u.)
CCGAGCACCCACCCGCCGCCGCCGCCGTCGCCGATTCATGCGGAGTCACCTAGTGCAG	9080 fluorescence intensity (a.u.)
GGGAGGGGCTGCTAATTCGGTGTGATTAGTACAGTAGTTTCGGAGTCACCTAGTGCAG	10100 fluorescence intensity (a.u.)
TCCCGCTTCTCCTCCGTCGCTCTCCGCCGCCGCCGCCACCCGGAGTCACCTAGTGCAG	10200 fluorescence intensity (a.u.)
AGTTTTTCTAGTCCTTCTTAATGCATGTGTCACCTTCTAACGGAGTCACCTAGTGCAG	10300 fluorescence intensity (a.u.)
TCTTGGCGCTGTCGGTGTGTGGGTGGCGTTATATTTTTTTCGGAGTCACCTAGTGCAG	9900 fluorescence intensity (a.u.)
